Reference: PubChem BioAssay (EPA / NIEHS)
Records with an inconclusive call do not appear. The source made the active and inactive calls. Rule for the calls, unless noted: active = hit-call score of the fitted dose curve at least 0.9, where 1 is the maximum; inconclusive = response in the unintended direction; inactive = score below 0.9.

Columns and labels:
[1] = molecular target: Estrogen receptor (Homo sapiens) (UniProt P03372); assay: OT_ER_ERaERa_1440: Odyssey Thera (OT) 24-hour HEK293T Protein-Complementation Assay for Estrogen Receptor-alpha/-alpha Homodimer (AID 2283349);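 note: hits raise fluorescence above DMSO for agonists and antagonists alike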
Summary of the method: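 HEK293T cells stably expressing the human ER alpha ligand-binding domain (aa 310-547) as a homodimer PCA were dosed for 24 hours. Fluorescence intensity was read by laser scanning cytometry, and gain of signal was fitted relative to DMSO vehicle.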

[2] = molecular target: Estrogen receptor (Homo sapiens) (UniProt P03372); assay: OT_ER_ERaERa_0480: Odyssey Thera (OT) 8-hour HEK293T Protein-Complementation Assay for Estrogen Receptor-alpha/-alpha Homodimer (AID 2283351);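 note: rise in fluorescence from reassembled reporter fragments on ERα LBD homodimer in nucleus or whole cell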
Summary of the method: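 HEK293T cells stably expressing the human ERα ligand-binding domain (aa 310-547) as a homodimer PCA were dosed with compound for 8 h. Gain of fluorescence intensity versus DMSO vehicle was read by laser scanning cytometry.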

[3] = molecular target: T1, Estrogen receptor (Homo sapiens) + Estrogen receptor beta (Homo sapiens) (UniProt P03372+Q92731); assay: OT_ER_ERaERb_0480: Odyssey Thera (OT) 8-hour HEK293T Protein-Complementation Assay for Estrogen Receptor-alpha/-beta Heterodimer (AID 2283352)
Summary of the method: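 Compound added to HEK293T cells carrying split-reporter-tagged ER-alpha and ER-beta LBDs, incubated 8 hours, then imaged by laser scanning cytometer. Signal rise in nucleus, or nucleus and cytoplasm, over vehicle was fitted in the positive direction.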

[4] = molecular target: T1, Estrogen receptor (Homo sapiens) + Estrogen receptor beta (Homo sapiens); assay: OT_ER_ERaERb_1440: Odyssey Thera (OT) 24-hour HEK293T Protein-Complementation Assay for Estrogen Receptor-alpha/-beta Homodimer (AID 2283356);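 note: heteromer of ER alpha and ER beta binding domains; hits raise reporter fluorescence and both agonists and antagonists give an increase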
Summary of the method: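 Stable HEK293T PCA line, ERα LBD 310-547 + ERβ LBD 263-489 fused to reporter fragments; 24 h treatment; fluorescence read by laser scanning cytometry; positive fitting direction relative to DMSO.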

[5] = molecular target: Estrogen receptor beta (Homo sapiens) (UniProt Q92731); assay: OT_ER_ERbERb_0480: Odyssey Thera (OT) 8-hour HEK293T Protein-Complementation Assay for Estrogen Receptor-beta/-beta Homodimer (AID 2283357);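 note: active means signal gain over DMSO baseline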
Summary of the method: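 Fluorescence intensity, nuclear for agonists and nuclear plus cytoplasmic for antagonists, was quantified by laser scanning cytometry versus vehicle after 8 h treatment. The cells were HEK293T stably carrying ER beta LBD fragment-complementation partners.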

[6] = molecular target: Estrogen receptor beta (Homo sapiens) (UniProt Q92731); assay: OT_ER_ERbERb_1440: Odyssey Thera (OT) 24-hour HEK293T Protein-Complementation Assay for Estrogen Receptor-beta/-beta Homodimer (AID 2283380);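 note: scored as signal increase over DMSO baseline for both agonists and antagonists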
Summary of the method: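 HEK293T cells stably expressing ER beta LBD (aa 310-547) homodimer fragment-complementation reporter, dosed 24 h. Cells formaldehyde-fixed, Draq5-stained; gain in nuclear (agonist) or nuclear plus cytoplasmic (antagonist) fluorescence versus DMSO read by laser scanning cytometry.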

[7] = molecular target: Estrogen receptor (Homo sapiens) (UniProt P03372); assay: OT_ERa_GFPERaERE_0480: Odyssey Thera (OT) 8-hour HeLa Transcription Induction Assay for Estrogen Receptor (AID 2283381; active = hit-call score of the fitted dose curve at least 0.9, where 1 is the maximum; inactive = score below 0.9)
Summary of the method: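 HeLa cells dosed with compound and imaged by fluorescence microscopy at 8 h; GFP induction from an ERE reporter quantified by high-content image analysis and fitted as gain of signal against DMSO baseline.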

[8] = molecular target: Estrogen receptor (Homo sapiens) (UniProt P03372); assay: OT_ERa_GFPERaERE_0120: Odyssey Thera (OT) 2-hour HeLa Transcription Induction Assay for Estrogen Receptor (AID 2283382)
Summary of the method: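 HeLa cells were dosed with test chemical and read 2 hours later for GFP-ERα/ERE-linked fluorescent protein induction by fluorescence microscopy. Gain-of-signal was fitted relative to DMSO baseline, quantified by high content image analysis.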

[9] = molecular target: Retinoic acid receptor RXR-alpha (Homo sapiens) (UniProt P19793); assay: OT_NURR1_NURR1RXRa_0480: Odyssey Thera (OT) 8-hour HEK293T Protein Complementation Assay for Nurr1/retinoid X receptor (RXR) (AID 2283385)
Summary of the method: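 HEK293T cells expressing Nurr1 and RXRα fused to reporter fragments were dosed with compound for 8 hours. Complex formation was read as fluorescence intensity and analysed as gain of signal against DMSO as baseline.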

[10] = molecular target: Retinoic acid receptor RXR-alpha (Homo sapiens) (UniProt P19793); assay: OT_NURR1_NURR1RXRa_1440: Odyssey Thera (OT) 24-hour HEK293T Protein Complementation Assay for Nurr1/retinoid X receptor (RXR) (AID 2283386)
Summary of the method: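 HEK293T cells were dosed with compound and read 24 h later by fluorescence intensity in a protein-fragment complementation format, where Nurr1–RXRα interaction reconstitutes a split reporter. Activity was fitted as gain of signal relative to DMSO baseline.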

[11] = molecular target: Peroxisome proliferator-activated receptor gamma (Homo sapiens) (UniProt P37231); assay: OT_PPARg_PPARgSRC1_0480: Odyssey Thera (OT) 8-hour Protein-Complementation Assay for Peroxisome Proliferator-activated Receptor Gamma / SRC-1 Co-activator (AID 2283387);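 note: nuclear to cytoplasmic split Venus YFP fluorescence ratio reporting PPARg SRC-1 interaction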
Summary of the method: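 Protein-fragment complementation of split Venus YFP reports PPARg/SRC-1 interaction in HEK293T (transfected 48 h before treatment), exposed 8 h. Readout: N/C fluorescence ratio at 488 nm from imaging, Draq5 for segmentation, positive fit relative to DMSO.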

[12] = molecular target: Peroxisome proliferator-activated receptor gamma (Homo sapiens) (UniProt P37231); assay: OT_PPARg_PPARgSRC1_1440: Odyssey Thera (OT) 24-hour Protein-Complementation Assay for Peroxisome Proliferator-activated Receptor Gamma/ SRC-1 Co-activator (AID 2283388);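 note: nuclear to cytoplasmic ratio of reconstituted Venus YFP fluorescence in fixed imaged cells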
Summary of the method: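 Protein-fragment complementation between PPARg and coactivator SRC-1 was measured by fluorescence imaging in transiently transfected HEK293T cells after 24 h treatment. Signal was quantified as N/C ratio in the 488 nm channel, with DMSO as negative control.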

[13] = read-out: Fatty acid synthase (Homo sapiens) (UniProt P49327); assay: LTEA_HepaRG_FASN: Life Technologies and Expression Analysis (LTEA) Assay for Fatty Acid Synthase (FASN) using HepaRG (AID 2283448; active = hit-call score of the fitted dose curve at least 0.9, where 1 is the maximum; inactive = score below 0.9); conditions: mRNA level, 48 h; actives raise or lower the signal
Summary of the method: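 Differentiated human HepaRG cells were exposed for 48 h in serum-free induction medium to eight half-log concentrations up to 100 uM in 0.5% DMSO, in duplicate. FASN mRNA was quantified by TaqMan qRT-PCR, normalized to ACTB/GAPDH/POLR2A, and fitted bidirectionally against DMSO.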

[14] = read-out: Cyclin D2 (CCND2), CCND2 (gene 894); assay: LTEA_HepaRG_CCND2: Life Technologies and Expression Analysis (LTEA) Assay for Cyclin D2 (CCND2) using HepaRG (AID 2283449; active = hit-call score of the fitted dose curve at least 0.9, where 1 is the maximum; inactive = score below 0.9;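 note: CCND2 transcript measured by TaqMan qRT-PCR and normalised to three housekeeping genes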); conditions: mRNA level, 48 h; actives raise or lower the signal
Summary of the method: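 Chemicals in 0.5% DMSO, eight half-log concentrations from 100 uM top, were applied in duplicate for 48 h to human HepaRG cells in serum-free induction medium. CCND2 mRNA by TaqMan qRT-PCR, normalised to ACTB/GAPDH/POLR2A; bidirectional fit versus DMSO.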

[15] = read-out: Cyclin Dependent Kinase Inhibitor 1A (CDKN1A), CDKN1A (gene 1026); assay: LTEA_HepaRG_CDKN1A: Life Technologies and Expression Analysis (LTEA) Assay for Cyclin Dependent Kinase Inhibitor 1A (CDKN1A) using HepaRG (AID 2283450; active = hit-call score of the fitted dose curve at least 0.9, where 1 is the maximum; inactive = score below 0.9); conditions: mRNA level, 48 h; actives raise or lower the signal
Summary of the method: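 Read-out is CDKN1A mRNA by TaqMan qRT-PCR, normalized to three housekeeping genes and fitted in both directions against the DMSO baseline. Human HepaRG cells were treated 48 h with test chemicals up to 100 uM in half-log steps, 0.5% DMSO.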

[16] = read-out: Cyclin D1 (CCND1), CCND1 (gene 595); assay: LTEA_HepaRG_CCND1: Life Technologies and Expression Analysis (LTEA) Assay for Cyclin D1 (CCND1) using HepaRG (AID 2283451; active = hit-call score of the fitted dose curve at least 0.9, where 1 is the maximum; inactive = score below 0.9); conditions: mRNA level, 48 h; actives raise or lower the signal
Summary of the method: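 HepaRG plated 48 h, medium switched to serum-free induction medium, chemicals added in duplicate (top 100 uM, half-log steps, 0.5% DMSO) for 48 h, cells lysed, RNA measured by TaqMan qRT-PCR.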

[17] = read-out: catalase (CAT), CAT (gene 847); assay: LTEA_HepaRG_CAT: Life Technologies and Expression Analysis (LTEA) Assay for catalase (CAT) using HepaRG (AID 2283452; active = hit-call score of the fitted dose curve at least 0.9, where 1 is the maximum; inactive = score below 0.9); conditions: mRNA level, 48 h; actives raise or lower the signal
Summary of the method: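 HepaRG cells in serum-free induction medium, 0.5% DMSO vehicle, exposed 48 h in duplicate over 8 half-log concentrations from 100 uM. CAT mRNA measured by qRT-PCR, normalized to ACTB, GAPDH, POLR2A; bidirectional fit versus DMSO.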

[18] = read-out: flavin-containing dimethylaniline monooxygenases 3 (FMO3), FMO3 (gene 2328); assay: LTEA_HepaRG_FMO3: Life Technologies and Expression Analysis (LTEA) Assay for flavin-containing dimethylaniline monooxygenases 3 (FMO3) using HepaRG (AID 2283453; active = hit-call score of the fitted dose curve at least 0.9, where 1 is the maximum; inactive = score below 0.9); conditions: mRNA level, 48 h; actives raise or lower the signal
Summary of the method: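 HepaRG, 48 h exposure, 8-pt half-log series from 100 uM, 0.5% DMSO vehicle, duplicates; FMO3 transcript by Fluidigm TaqMan qRT-PCR, housekeeping-normalized; gain/loss fit vs DMSO.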

Measured: outcome

Sequence of Peroxisome proliferator-activated receptor gamma (Homo sapiens) (P37231 whole entry, looked up, the tested form may be a part): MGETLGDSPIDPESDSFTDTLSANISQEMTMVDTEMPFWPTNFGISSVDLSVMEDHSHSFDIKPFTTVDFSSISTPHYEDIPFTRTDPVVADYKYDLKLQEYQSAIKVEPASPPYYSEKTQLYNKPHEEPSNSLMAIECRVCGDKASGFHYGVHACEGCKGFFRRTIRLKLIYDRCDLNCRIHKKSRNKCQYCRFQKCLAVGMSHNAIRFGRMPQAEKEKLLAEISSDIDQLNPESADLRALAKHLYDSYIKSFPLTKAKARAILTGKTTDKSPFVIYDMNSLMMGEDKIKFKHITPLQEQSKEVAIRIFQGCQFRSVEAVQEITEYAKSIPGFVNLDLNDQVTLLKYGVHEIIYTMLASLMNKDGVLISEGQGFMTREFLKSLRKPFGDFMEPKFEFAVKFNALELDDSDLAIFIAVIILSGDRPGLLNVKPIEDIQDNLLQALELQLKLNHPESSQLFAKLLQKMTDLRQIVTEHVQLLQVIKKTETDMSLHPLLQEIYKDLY
Sequence of Retinoic acid receptor RXR-alpha (Homo sapiens) (P19793 whole entry, looked up, the tested form may be a part): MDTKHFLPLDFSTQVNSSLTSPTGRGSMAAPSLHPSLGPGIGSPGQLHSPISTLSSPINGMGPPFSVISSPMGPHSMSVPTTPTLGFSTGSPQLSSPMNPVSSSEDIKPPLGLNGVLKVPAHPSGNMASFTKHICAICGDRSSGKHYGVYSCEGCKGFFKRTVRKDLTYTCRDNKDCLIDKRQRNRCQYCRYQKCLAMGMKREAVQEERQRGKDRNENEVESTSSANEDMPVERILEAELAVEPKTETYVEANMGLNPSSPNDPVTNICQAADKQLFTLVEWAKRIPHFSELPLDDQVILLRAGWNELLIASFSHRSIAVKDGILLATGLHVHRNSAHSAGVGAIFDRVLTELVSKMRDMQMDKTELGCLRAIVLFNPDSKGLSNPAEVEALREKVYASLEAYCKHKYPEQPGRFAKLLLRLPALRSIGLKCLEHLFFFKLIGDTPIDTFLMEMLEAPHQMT
Sequence of Estrogen receptor (Homo sapiens) (P03372 whole entry, looked up, the tested form may be a part): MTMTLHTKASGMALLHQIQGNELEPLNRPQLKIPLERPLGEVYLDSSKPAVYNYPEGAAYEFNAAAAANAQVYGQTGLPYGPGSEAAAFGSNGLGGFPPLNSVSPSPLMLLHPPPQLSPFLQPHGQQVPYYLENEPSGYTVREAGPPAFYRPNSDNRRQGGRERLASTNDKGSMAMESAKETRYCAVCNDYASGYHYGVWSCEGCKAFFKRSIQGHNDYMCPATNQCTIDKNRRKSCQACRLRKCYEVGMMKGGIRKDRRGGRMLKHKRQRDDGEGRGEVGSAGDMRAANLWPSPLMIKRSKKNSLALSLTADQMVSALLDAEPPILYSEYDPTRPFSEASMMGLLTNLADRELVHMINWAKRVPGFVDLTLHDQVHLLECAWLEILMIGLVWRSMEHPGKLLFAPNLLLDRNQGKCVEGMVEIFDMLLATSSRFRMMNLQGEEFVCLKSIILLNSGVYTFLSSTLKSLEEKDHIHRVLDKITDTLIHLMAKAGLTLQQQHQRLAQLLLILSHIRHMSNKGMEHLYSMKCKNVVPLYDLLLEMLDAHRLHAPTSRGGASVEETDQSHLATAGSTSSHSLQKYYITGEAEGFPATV
Sequence of Estrogen receptor beta (Homo sapiens) (Q92731 whole entry, looked up, the tested form may be a part): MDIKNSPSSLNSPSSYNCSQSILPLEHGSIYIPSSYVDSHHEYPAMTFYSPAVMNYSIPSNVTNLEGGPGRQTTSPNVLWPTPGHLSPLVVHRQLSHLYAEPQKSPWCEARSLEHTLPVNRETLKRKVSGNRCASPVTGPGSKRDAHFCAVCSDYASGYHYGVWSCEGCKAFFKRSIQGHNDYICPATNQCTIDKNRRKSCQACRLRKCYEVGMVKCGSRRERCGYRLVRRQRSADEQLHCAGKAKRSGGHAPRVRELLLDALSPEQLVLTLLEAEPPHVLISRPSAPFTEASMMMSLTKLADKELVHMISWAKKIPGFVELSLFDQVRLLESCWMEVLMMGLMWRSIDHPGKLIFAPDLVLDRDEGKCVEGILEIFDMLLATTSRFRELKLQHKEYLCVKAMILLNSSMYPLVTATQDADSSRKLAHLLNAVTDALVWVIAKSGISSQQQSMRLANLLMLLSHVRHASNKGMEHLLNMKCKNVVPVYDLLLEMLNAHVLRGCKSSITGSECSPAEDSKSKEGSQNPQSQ
T1 sequence (P03372 whole entry, looked up): as the sequence (P03372 whole entry, looked up, the tested form may be a part) above
T1 sequence (Q92731 whole entry, looked up): as the sequence (Q92731 whole entry, looked up, the tested form may be a part) above
Sequence of Fatty acid synthase (Homo sapiens) (P49327 whole entry, looked up): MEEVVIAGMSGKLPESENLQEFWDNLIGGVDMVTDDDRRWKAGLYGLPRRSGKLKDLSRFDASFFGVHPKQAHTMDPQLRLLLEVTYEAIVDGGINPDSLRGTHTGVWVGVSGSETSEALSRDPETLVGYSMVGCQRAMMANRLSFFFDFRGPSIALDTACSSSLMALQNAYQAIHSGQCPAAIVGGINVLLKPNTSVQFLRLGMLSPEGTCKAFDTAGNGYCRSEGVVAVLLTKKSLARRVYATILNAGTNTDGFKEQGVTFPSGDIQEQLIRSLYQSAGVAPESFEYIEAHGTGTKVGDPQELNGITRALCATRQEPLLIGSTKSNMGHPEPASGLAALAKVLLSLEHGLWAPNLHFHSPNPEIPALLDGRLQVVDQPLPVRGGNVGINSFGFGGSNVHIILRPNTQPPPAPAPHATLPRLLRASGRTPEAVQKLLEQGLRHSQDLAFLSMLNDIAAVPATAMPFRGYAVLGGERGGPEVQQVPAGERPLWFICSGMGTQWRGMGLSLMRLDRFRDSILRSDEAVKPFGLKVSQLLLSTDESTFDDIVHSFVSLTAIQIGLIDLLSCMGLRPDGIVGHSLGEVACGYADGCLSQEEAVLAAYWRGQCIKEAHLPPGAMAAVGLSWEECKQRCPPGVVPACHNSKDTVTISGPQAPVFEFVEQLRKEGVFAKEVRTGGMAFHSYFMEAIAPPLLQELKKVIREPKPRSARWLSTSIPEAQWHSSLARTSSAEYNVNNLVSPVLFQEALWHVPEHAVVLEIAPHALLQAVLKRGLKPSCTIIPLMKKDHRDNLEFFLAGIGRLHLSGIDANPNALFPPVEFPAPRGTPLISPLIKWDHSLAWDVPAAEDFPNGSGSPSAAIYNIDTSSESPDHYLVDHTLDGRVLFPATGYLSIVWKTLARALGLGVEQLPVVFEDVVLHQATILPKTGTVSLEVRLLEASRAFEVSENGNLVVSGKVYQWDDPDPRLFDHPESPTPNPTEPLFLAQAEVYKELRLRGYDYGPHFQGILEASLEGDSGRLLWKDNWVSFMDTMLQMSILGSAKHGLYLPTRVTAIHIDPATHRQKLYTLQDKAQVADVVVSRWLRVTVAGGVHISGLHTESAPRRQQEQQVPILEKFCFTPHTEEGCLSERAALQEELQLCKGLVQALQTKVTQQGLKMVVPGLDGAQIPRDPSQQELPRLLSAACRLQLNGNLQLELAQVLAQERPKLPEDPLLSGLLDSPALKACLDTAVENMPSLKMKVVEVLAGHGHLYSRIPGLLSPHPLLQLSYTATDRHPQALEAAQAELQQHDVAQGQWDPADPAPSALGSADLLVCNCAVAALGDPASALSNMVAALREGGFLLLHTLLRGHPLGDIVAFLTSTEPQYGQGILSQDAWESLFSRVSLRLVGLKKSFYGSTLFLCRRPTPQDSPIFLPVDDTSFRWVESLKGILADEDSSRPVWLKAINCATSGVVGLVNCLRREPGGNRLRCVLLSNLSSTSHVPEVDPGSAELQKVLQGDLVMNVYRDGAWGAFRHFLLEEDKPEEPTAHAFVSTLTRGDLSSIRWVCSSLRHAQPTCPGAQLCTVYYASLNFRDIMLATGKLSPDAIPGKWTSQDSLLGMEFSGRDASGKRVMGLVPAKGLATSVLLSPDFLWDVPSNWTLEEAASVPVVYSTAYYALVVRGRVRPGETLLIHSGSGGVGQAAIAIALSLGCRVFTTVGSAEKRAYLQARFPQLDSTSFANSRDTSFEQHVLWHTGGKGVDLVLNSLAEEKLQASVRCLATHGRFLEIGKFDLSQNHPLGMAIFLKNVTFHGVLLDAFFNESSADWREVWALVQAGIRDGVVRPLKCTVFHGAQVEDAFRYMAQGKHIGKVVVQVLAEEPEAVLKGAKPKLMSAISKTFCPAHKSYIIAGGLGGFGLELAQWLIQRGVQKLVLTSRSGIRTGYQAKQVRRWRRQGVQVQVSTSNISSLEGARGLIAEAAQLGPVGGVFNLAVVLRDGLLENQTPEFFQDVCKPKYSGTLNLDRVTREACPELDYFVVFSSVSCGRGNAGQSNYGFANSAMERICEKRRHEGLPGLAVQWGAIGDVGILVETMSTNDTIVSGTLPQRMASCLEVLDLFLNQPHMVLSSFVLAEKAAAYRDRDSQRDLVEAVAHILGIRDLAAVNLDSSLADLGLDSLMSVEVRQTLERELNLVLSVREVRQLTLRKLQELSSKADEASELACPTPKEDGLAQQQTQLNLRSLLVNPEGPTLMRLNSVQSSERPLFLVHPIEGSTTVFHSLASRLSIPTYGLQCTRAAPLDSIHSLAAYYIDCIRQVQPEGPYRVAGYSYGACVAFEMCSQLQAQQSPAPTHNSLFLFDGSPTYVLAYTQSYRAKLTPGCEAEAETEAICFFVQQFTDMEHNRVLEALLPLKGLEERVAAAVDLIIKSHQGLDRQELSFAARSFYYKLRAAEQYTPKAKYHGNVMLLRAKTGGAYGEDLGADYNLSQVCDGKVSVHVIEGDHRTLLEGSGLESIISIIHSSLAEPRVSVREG

c1cc[n+]2c(c1)-c1cccc[n+]1CC2
inactive: all assays above
